A selection: hits, their analogues and other compounds. The true share with any hit is near 0.95%.
LmPK inh: blocks Leishmania mexicana pyruvate kinase activity. Q27686. purified LmPK, Kinase-Glo ATP luminescence, 1 h. Potency, µM (top dose mostly 57.5 µM), for inactives: top-dose activity change, negative = inhibition, most hits filed as inhibitors. 290,000 tested, 0.37% active
Target sequence (Q27686 whole entry, looked up): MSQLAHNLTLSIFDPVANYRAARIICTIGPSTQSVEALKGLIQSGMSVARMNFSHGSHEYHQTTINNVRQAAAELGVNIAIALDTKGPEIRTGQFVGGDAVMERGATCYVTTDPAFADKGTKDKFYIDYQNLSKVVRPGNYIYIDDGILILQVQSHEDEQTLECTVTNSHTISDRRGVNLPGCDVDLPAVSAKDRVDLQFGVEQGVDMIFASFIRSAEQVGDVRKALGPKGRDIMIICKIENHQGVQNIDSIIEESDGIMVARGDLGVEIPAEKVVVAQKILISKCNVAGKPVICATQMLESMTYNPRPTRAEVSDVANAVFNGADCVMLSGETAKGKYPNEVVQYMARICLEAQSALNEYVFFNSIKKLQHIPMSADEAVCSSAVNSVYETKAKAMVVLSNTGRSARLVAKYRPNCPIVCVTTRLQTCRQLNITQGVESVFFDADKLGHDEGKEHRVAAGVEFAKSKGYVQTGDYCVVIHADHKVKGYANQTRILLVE
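In 50 mM imidazole pH 7.2 with 7 mM MgCl2, LmPK (0.1 nM) turned over PEP (0.5 mM) and ADP (0.1 mM) for 1 h at room temperature. Luciferase read-out of ATP.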
TbPYK inhibitor: inhibitors of Trypanosoma brucei pyruvate kinase. Q57TT1. TbPYK enzyme, Kinase-Glo Plus ATP luminescence, 45 min. Potency, µM (highest dose often 76.8 µM), without a hit: at the top dose activity, negative = inhibition, usual class: inhibitors. 410,000 tested, 0.12% active. AID 624173; note: nearly all actives have a fitted effect of over 50% in size
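In this concentration-response screen, enzyme-free wells defined baseline while DMSO plates tracked drift. Each reaction combined TbPYK, substrate, compound and 130 uM ADP for 45 min at room temperature. Kinase-Glo Plus luminescence gave the signal.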
FBPA Giardia inh: blocks Giardia fructose-bisphosphate aldolase activity; purified Giardia FBPA; 290,000 tested, 0.71% active; A8B2U2; Potency, µM (highest dose often 59.6 µM), for inactives: at the top dose activity, negative = inhibition, most hits filed as inhibitors; note: nearly all actives have a fitted effect of over 55% in size
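Giardia FBPA (40 nM reagent) was preincubated 10 min at RT with compound (up to 57.5 uM final), then substrate plus GAPDH/TPI/NAD/arsenate coupling system with diaphorase/resazurin was added; resorufin fluorescence (525/598 nm) was read after 20 min.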
RE007 growth inh: less growth of the S. pombe RE007 Vpr strain; S. pombe RE007 Vpr strain, BacTiter-Glo ATP luminescence, 24 h; Potency, µM (series often up to 92.2 µM), inactives show at the top dose activity change, negative = less growth, most hits filed as inhibitors; 360,000 tested, 0.21% active; AID 651644; active = well fitted falling curve with a large enough effect; inconclusive = small, poorly fitted or top-dose-only effect; inactive = no such curve, though single readings can be large or run the other way; note: nearly all actives have a fitted effect of over 50% in size
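Fission yeast strain RE007, carrying one chromosomally integrated HIV-1 vpr copy, was seeded at OD 0.01 in PMG+AL medium with 23 nL pinned compound. After 24 h at 30 °C and 99% humidity, viability was read by BacTiter-Glo luminescence.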
An asterisk follows results filed as active; [ ] = another dose, or the depositor's remark. Unless noted, calls come from the whole dose curve; as a rule, active = well fitted curve in the direction sought with a large enough effect; inconclusive = small, poorly fitted or top-dose-only effect, or another doubt; inactive = no such curve, though single readings can be large; an effect the other way counts as inactive or inconclusive. % is set by controls: 0 for no effect and ±100 for the full control effect; potency is the fitted concentration of half-maximal effect.

Results for Oc1ccc(/C=N/N2CCOCC2)c(O)c1O ?
LmPK inh: -2.8%; TbPYK inhibitor: inconclusive; FBPA Giardia inh: 5.61µM*; RE007 growth inh: -19.3%

What do the screens show for `c1ccc2sc(-c3ccncc3)nc2c1`?
LmPK inh: inconclusive; TbPYK inhibitor: -17.4%; FBPA Giardia inh: 7.1%; RE007 growth inh: 1.8%

How did CO[C@@H]1COC(=O)C/C=C\[C@H](C)[C@H](OC)COC(=O)[C@H]2CCCN2C(=O)C/C=C\[C@H]1C do in these assays?
FBPA Giardia inh: 0.3%[12.9 µM]

How did COc1ccccc1O do in these assays?
LmPK inh: -8.5%; TbPYK inhibitor: 2.1%; FBPA Giardia inh: 39.4%; RE007 growth inh: -3.6%[18.4 µM]

What do the screens show for `Oc1ccc(-c2nc3ccccc3s2)cc1`?
LmPK inh: 15.8µM*; TbPYK inhibitor: -10.4%; FBPA Giardia inh: 4.3%; RE007 growth inh: inconclusive

Results for CC/C=C\C/C=C\C/C=C\C/C=C\C/C=C\C/C=C\CCC(N)=O ?
FBPA Giardia inh: -2.2%

Results for O=C1[C@H]2[C@H]3[C@H](O)[C@H](O)C/C(=N/OC[C@@H](O)COCc4ccco4)[C@@H]3CC[C@@H]2C(=O)N1c1cccc(Oc2ccccc2)c1 ?
FBPA Giardia inh: 0.0%[12.9 µM]

What do the screens show for `Cc1cccc(-c2noc(-c3ccc4c(c3)OCO4)n2)c1`?
LmPK inh: 6.9%; TbPYK inhibitor: -4.6%; FBPA Giardia inh: 0.1%; RE007 growth inh: -1.4%

Results for C=CCn1c(-c2ccc(Cl)cc2)c[nH]c1=S ?
LmPK inh: 7.94µM*; TbPYK inhibitor: inconclusive; FBPA Giardia inh: -27.4%; RE007 growth inh: 7.8%

Results for CC(=O)Nc1ccc2sn(-c3ccccc3)c(=O)c2c1 ?
TbPYK inhibitor: inconclusive; RE007 growth inh: 5.2%

What do the screens show for `CCCCn1c(-c2csc(CCC)c2)n[nH]c1=S`?
LmPK inh: 22.4µM*; TbPYK inhibitor: inconclusive; FBPA Giardia inh: -0.5%; RE007 growth inh: 5.9%

Results for CC1CCC/C(=C\Nc2ccc(O)cc2)C1=O (stereo unspecified) ?
LmPK inh: 0.9%; TbPYK inhibitor: -26.4%; FBPA Giardia inh: 7.92µM*; RE007 growth inh: 4.0%

What do the screens show for `c1csc(-c2nc(CN3CCSCC3)cs2)c1`?
LmPK inh: 15.8µM*; TbPYK inhibitor: inconclusive; FBPA Giardia inh: -12.9%; RE007 growth inh: -14.8%

Results for CCN(c1ccccc1)S(=O)(=O)c1ccc(NC(=S)NC(=O)c2cccs2)cc1 ?
LmPK inh: -0.1%; TbPYK inhibitor: -8.4%; FBPA Giardia inh: -1.2%; RE007 growth inh: -6.8%

Results for Cn1nnc(NC(=S)NC(=O)c2cccc3ccccc23)n1 ?
LmPK inh: -3.8%; TbPYK inhibitor: -8.3%; RE007 growth inh: -2.7%

Results for C[N+](C)(C)CC#CCOC(=O)Nc1cccc(Cl)c1 ?
TbPYK inhibitor: -10.2%; FBPA Giardia inh: 1.3%; RE007 growth inh: -9.0%

What do the screens show for `Cc1cc(C)cc(N2C(=O)C=CC2=O)c1`?
TbPYK inhibitor: 12.6µM*; RE007 growth inh: 3.16µM*

How did CC(=O)c1ccc(-c2ccc(C(=O)Nc3nc(-c4ccccn4)cs3)o2)cc1 do in these assays?
TbPYK inhibitor: 1.3%; RE007 growth inh: 3.7%

Results for COc1ccccc1-c1nnc(SCC(=O)c2ccc(Cl)cc2)n1-c1ccccc1 ?
TbPYK inhibitor: -7.6%

Results for NNc1nc2c(-c3ccc(F)cc3)nnn2c2ccccc12 ?
LmPK inh: -9.5%; TbPYK inhibitor: -9.1%; FBPA Giardia inh: inconclusive; RE007 growth inh: 0.2%

What do the screens show for `COc1cc(NC(=O)N2CCC(CN3CCOCC3)CC2)cc(OC)c1OC`?
TbPYK inhibitor: 2.2%

What do the screens show for `Cn1c(N)c(C(C[N+](=O)[O-])c2ccccc2Cl)c(=O)n(C)c1=O` (stereo unspecified)?
TbPYK inhibitor: 2.4%; RE007 growth inh: 39.8µM*

What do the screens show for `O=C(O)/C=C/C(=O)c1ccc2c(c1)CCc1ccccc1-2`?
TbPYK inhibitor: 35.5µM*; RE007 growth inh: inconclusive

What do the screens show for `CCCc1cc(-c2n[nH]c(=S)n2CC)cs1`?
LmPK inh: inconclusive; TbPYK inhibitor: 8.91µM*; FBPA Giardia inh: 0.2%; RE007 growth inh: 7.3%

Bioassay records as filed in PubChem BioAssay.
